# Screening results from PubChem.
# Most compounds without a hit are left out; they make up all but 1.5% or so of the library.
# Vc quorum ag: inducers of Vibrio cholerae quorum light production without autoinducers; V. cholerae BH1578 lux reporter, luminescence, 6 h; activation, % at 18.7 µM; actives 0.16% (n = 350,000); in the data active means activation mostly above about 9.7%, no sharp cut-off
# TcdB inh: blocks C. difficile toxin B glycohydrolase activity; P18177; TcdB glycohydrolase enzymatic assay, plate reader; inhibition, % at 9.99 µM; actives 0.24% (n = 350,000); in the data active means inhibition above about 10%
# PriA SSB inh: inhibitors of Klebsiella pneumoniae PriA binding to SSB C-terminal tail; AlphaScreen SSBct-PriA binding, biotinylated peptide; inhibition, % at 33 µM; actives 0.6% (n = 430,000); AID 1272365; in the data active means inhibition mostly above about 37%, no sharp cut-off; inactive means mostly below about 20%;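 further: plate controls were negative control peptide for no effect and reference peptide for full effect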
# CCHF vOTU inh-1: blocks the CCHF virus ovarian tumor domain protease; CCHFV vOTU protease, Pep-AMC fluorescence; inhibition, % at 11.5 µM; actives 0.55% (n = 370,000); AID 651958; further: 0% = vehicle wells with enzyme and 100% = no enzyme wells
# VHR inh abs: DUSP3 (human) phosphatase inhibition | P51452 | recombinant VHR phosphatase, pNPP absorbance | inhibition, % at 13.3 µM | actives 0.52% (n = 290,000); in the data active means inhibition above about 50%
# Target sequence (P51452 whole entry, looked up): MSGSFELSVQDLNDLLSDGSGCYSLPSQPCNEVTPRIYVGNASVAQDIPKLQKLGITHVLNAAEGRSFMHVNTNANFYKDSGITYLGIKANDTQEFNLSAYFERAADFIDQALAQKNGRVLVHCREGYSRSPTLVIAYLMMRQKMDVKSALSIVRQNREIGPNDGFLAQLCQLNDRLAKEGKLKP
# PrPC TRFRET: cell surface PrPC inhibition, primary TR-FRET screen; P04156; TR-FRET read-out; inhibition, % at 13.8 µM; actives 0.43% (n = 370,000); AID 720596; in the data active means inhibition above about 24%; further: 0% = median of the test wells and 100% = reference compound wells
# CCHF vOTU inh-2: CCHFV vOTU protease inhibition, confirmation; shares compounds with CCHF vOTU inh-1; Recombinant CCHFV vOTU, Pep-AMC fluorescence; inhibition, % at 11.5 µM; actives 17% (n = 1,900); AID 686976
# The depositor's hits bear a star; i = inactive; . = not tested or not shown. Unless noted, no stated cut-off is given here; in the data, active means inhibition above about 30%; inactive means the rest.
SMILES,Vc quorum ag,TcdB inh,PriA SSB inh,CCHF vOTU inh-1,VHR inh abs,PrPC TRFRET,CCHF vOTU inh-2
CC(=O)Oc1cc(C)c(Cl)c2c(OC(C)=O)cc(C(C)=O)c(O)c12,.,-2,.,32*,.,3,18
COc1ccc(OCC(=O)NCCOc2ccc3nnc(-c4ccccc4)n3n2)cc1,.,.,-8,.,.,.,.
CC(=O)Nc1ccc(C(=O)Nc2ccc(S(=O)(=O)N3CCCCC3)cc2)cc1,-16,0,0,15,-17,4,.
CCCCn1c(N)c(N(CC)C(=O)c2ccccc2F)c(=O)[nH]c1=O,i,-2,-12,33*,2,7,-11
O=C(COc1ccccc1)Nc1nnc(SCc2ccc(Br)cc2)s1,.,.,-16,.,.,.,.
COC(=O)c1sccc1S(=O)(=O)NCC1CCN(C(=O)Nc2ccccc2OC)CC1,.,.,-6,.,.,.,.
Cc1nc2c(OCc3ccc(C(F)(F)F)cc3)cccn2c1N(C)C(=O)CCC1CCCC1,i,0,.,33*,.,8,4
CCOC(=O)C1=C(COC(=O)c2ccc3ccccc3c2O)NC(=O)NC1C (centres undefined),0,1,9,36*,.,5,-12
CCCCCCCCN1C(=O)[C@H](CC(=O)N2CCCC2)C[C@@]2(C(=O)OCC)CCCC=C12,.,2,.,34*,.,-4,20
Cc1ccnc(N2C(=O)c3cccc4c([N+](=O)[O-])ccc(c34)C2=O)c1,6,0,-3,9,13,-33,.
CSc1cccc(C(=O)Nc2nnc(-c3ccc4c(c3)OCO4)o2)c1,.,.,-11,.,.,.,.
COc1ccc(C(=O)N/C(=C\c2ccco2)C(=O)NCCCn2ccnc2)cc1,0,-1,-1,-13,-18,2,.
CNC(=O)CSc1nc(C(F)(F)F)cc(=O)[nH]1,.,.,-19,.,.,.,.
CCOC(=O)C(=Cc1ccc(-c2ccsc2C(=O)OC)o1)C(=O)OCC,-11,.,-12,-10,45,6,.
O=c1[nH]ncc(NN=Cc2ccncc2)c1Cl,.,.,-21,.,.,.,.
CCCCCCCCC[n+]1cccc2c3ccccc3ccc21,i,.,-28,.,7,.,.
Cc1ccc(C2CC(=O)N3CN(c4ccc(Br)cc4)CSC3=C2C#N)o1 (centres undefined),0,.,-5,30*,11,3,-1
CCOc1cc(C(=O)Nc2ccc(S(=O)(=O)Nc3nnc(CC)s3)cc2)cc(OCC)c1OCC,i,2,5,38*,-16,9,0
CN(C)c1ccc(Nc2nc(-c3cccnc3)cs2)cc1,-1,.,41,8,15,-2,.
CC(C)C[C@H](NC(=O)c1nc[nH]c1C(=O)NC1CCN(C(=O)OC(C)(C)C)CC1)C(=O)OCc1ccccc1,2,0,0,31*,-4,5,14
c1cnc2c(SSc3cccc4cccnc34)cccc2c1,.,.,56,.,.,.,.
Cc1ccc(Cl)c2sc(=NC(=O)c3ccc(C#N)cc3)n(C)c12,.,.,9,.,.,.,.
Cc1cc2ccccc2n1CCNC(=O)c1ccccc1,i,.,15,9,20,15,.
Cc1ccc(OCc2cc(C(=O)N3CCC(C(O)C(C)C)CC3)no2)cc1C (centres undefined),i,-7,-5,33*,-15,12,-9
CN(C)C=Nc1c(C(=O)c2ccccc2)sc2nccc(N(C)C)c12,0,-1,-10,30*,0,-47,-2
SMILES,Vc quorum ag,TcdB inh,PriA SSB inh,CCHF vOTU inh-1,VHR inh abs,PrPC TRFRET,CCHF vOTU inh-2
CCOC(=O)N(C)c1c(CC)nc2c(OCCC3CCCCC3)cccn12,i,3,.,30*,.,24,6
COc1ccccc1NC(=O)c1ccc(Cl)c(S(=O)(=O)NCc2ccco2)c1,i,1,-1,33*,.,4,-28
CC[n+]1c(/C=C/c2c[nH]c3ccccc23)ccc2cc(C)ccc21,.,1,33,34*,33,-5,4
C[C@@H]1CCCCO[C@H](CN(C)C(=O)Cc2ccccc2)[C@@H](C)CN([C@H](C)CO)C(=O)c2cc(NC(=O)Nc3ccccc3)ccc2O1,2,0,.,31*,.,-3,-12
COc1cc(Nc2c(C#N)cnc3c(F)cccc23)cc(OC)c1OC,.,.,1,.,.,.,.
C(=NN=C(NN=Cc1cccs1)NN=Cc1cccs1)c1cccs1,i,-1,-5,33*,.,2,2
O=S(=O)(Nc1ccc(O)c2ccccc12)c1cccs1,0,-4,8,108*,3,-13,-1
S=c1[nH]ccn1Cc1ccc2c(c1)OCO2,.,.,21,.,.,.,.
CCc1ccc(S(=O)(=O)N2CCC(Cn3ccnc3C(C)C)CC2)s1,.,.,-5,.,.,.,.
COC1=C(Nc2ccc(OC)cc2)C(=O)c2ccccc2C1=O,2,.,75,59*,-4,9,9
Cc1ccccc1OCCNc1cc(N2CCCCC2)ccc1[N+](=O)[O-],0,.,-11,18,1,8,.
COc1ccccc1NC(=O)C(=O)NCC1(c2cccs2)CCOCC1,.,.,-7,.,.,.,.
O=C(Oc1ccc2c(c1)OCO2)c1cc2c(s1)CCC2,-6,.,-26,46*,1,-9,-9
C=CCN=C1NC(c2cccc(Cl)c2)C(C(=O)OC)=C(C)N1Cc1cccc(C(F)(F)F)c1 (centres undefined),.,-2,.,30*,.,-12,-5
N#Cc1nc(COc2ccccc2)oc1N1CCCCC1,0,-1,37,3,17,4,.
CCN1CCN(C(=O)N2CCS[C@H](c3ccccc3C)CC2)C(=O)C1=O,.,.,5,.,.,.,.
c1coc(-c2nnc(-c3ccco3)nn2)c1,0,-1,4,45*,2,-2,53*
CCCCC(CC)C(=O)Oc1ccc(O)c(C(C)(C)C)c1 (centres undefined),-2,5,-18,31*,-17,-3,16
Cc1cccc(C(=O)N(CCCN(C)C)c2nc3cc4c(cc3s2)OCO4)c1,.,.,-12,.,.,.,.
CCc1nnc(N/N=C/c2cc(Br)c(O)cc2O)n1N,i,-13,.,96*,5,-2,14
O=C(N=C1SC2CS(=O)(=O)CC2N1c1ccc(Br)cc1Cl)C1CC1 (centres undefined),0,0,2,34*,13,-9,-4
Cc1nnc(N/N=C/c2ccc(O)c([N+](=O)[O-])c2)[nH]c1=O,-5,.,.,32*,28,-7,6
